Results reported in PubChem BioAssay AID430 (Sanford-Burnham Center for Chemical Genomics, 2006).
The whole screen tested about 63,000 compounds, of which about 1,100 (1.7%) were called active. Cut-off read from the data, not from the text of the source: active = cytotoxicity above about 50%; inactive = the rest. The sample as a whole holds a higher share of actives than the screen did. Measured potencies and affinities stand elsewhere.

Assay: cytotoxicity in HPDE-C7 cells, cell-based, fluorescence, HTS (AID 430);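 note: cells exposed to compound for 48 hours before viability readout; 0% = vehicle and 100% = reference cytotoxic drug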
Settings: HPDE-C7 pancreatic duct cells viability, at 10 µM, active compounds read high
With CCCS(=O)(=O)N1CCC(C(=O)NCCN2CCCC2)CC1 the cytotoxicity was 2.1% (inactive). For CC(=Nc1ccccc1)Nc1ccccc1, the cytotoxicity was -13.5% (inactive). In the case of COc1ccc(C)cc1S(=O)(=O)NC1CCCC1, the cytotoxicity is reported as 8.4% (inactive). For COC(=O)c1[nH]c2cc(OC)ccc2c1NC(=O)CN1CCOCC1, the cytotoxicity was 9.3% (inactive). For COc1ccc2cc3c(N)c(C(=O)NCc4ccco4)sc3nc2c1, the cytotoxicity was -0.3% (inactive). For CCOC(=O)c1oc2ccc(S(=O)(=O)N3CCOCC3)cc2c1C, the cytotoxicity was 3.6% (inactive). In the case of Cc1oc2ccc(OC(=O)N3CCOCC3)cc2c1C(=O)OC(C)C, the cytotoxicity is reported as -25.5% (inactive). In the case of Cc1ccc(NC(=O)CSC2=C(C#N)C(c3ccco3)C3=C(CCCC3=O)N2)cc1 (stereo not drawn), the cytotoxicity is reported as 3.5% (inactive). With COc1cccc2c1nc(C)c1cc(C)oc12 the cytotoxicity was -6.1% (inactive). With COc1ccc2cc3cc(C(=O)Nc4ccc5c(c4)OCCO5)oc3nc2c1 the cytotoxicity was 2% (inactive). With O=C(c1ccccc1C(=O)N1CCN(c2ccc(F)cc2)CC1)N1CCN(c2ccc(F)cc2)CC1 the cytotoxicity was 2.5% (inactive). With O=C(Cn1nnc(-c2ccccc2NC(=O)c2cccs2)n1)Nc1ccccc1 the cytotoxicity was -6.9% (inactive). In the case of CN(c1ccc(O)cc1)c1nc(-c2ccccc2)cs1, the cytotoxicity is reported as 8% (inactive). In the case of COc1ccc(-n2c(Cc3cccn3C)nnc2SCC(=O)Nc2nccs2)cc1, the cytotoxicity is reported as 5.7% (inactive). In the case of O=C(O)C1CCN(C(=O)c2ccccc2C(=O)N2CCC(C(=O)O)CC2)CC1, the cytotoxicity is reported as -9.9% (inactive). In the case of O=C(OCCN1CCOCC1)c1cccnc1, the cytotoxicity is reported as 0.3% (inactive). With COC(=O)CNC(=O)C(Cc1c[nH]c2ccccc12)NC(=O)OC(C)(C)C (stereo not drawn) the cytotoxicity was -5% (inactive). With CCN(CC)CCCN1C(=O)C(=O)/C(=C(/O)c2ccc(OC)c(Cl)c2)C1c1ccco1 (stereo not drawn) the cytotoxicity was 4.6% (inactive). In the case of O=C(Nc1ccccn1)c1cccnc1, the cytotoxicity is reported as 0.9% (inactive). In the case of Cc1ccc2cccc(OC(=O)c3ccc4c(c3)OCCO4)c2n1, the cytotoxicity is reported as 53% (active). In the case of Cc1oc(-c2ccc(F)cc2)cc1-c1nn2c(-c3ccco3)nnc2s1, the cytotoxicity is reported as -18% (inactive). For COc1ccc(-c2oc3ncn(CCN4CCOCC4)c(=N)c3c2-c2ccc(OC)cc2)cc1, the cytotoxicity was 16% (inactive). With Cc1ccc(C(N)=S)c(C)c1 the cytotoxicity was -27.6% (inactive). In the case of CCOC(=O)c1oc2cc(O)c(CC)cc2c(=O)c1-c1ccc2c(c1)OCCO2, the cytotoxicity is reported as 0.2% (inactive). In the case of Cc1onc(-c2ccccc2Cl)c1C(=O)Oc1cc(N)n(S(=O)(=O)c2ccc(F)cc2)n1, the cytotoxicity is reported as 32.7% (inactive). In the case of O=C(c1ccc(Cn2cc(Br)cn2)cc1)N1CCN(c2ccccc2)CC1, the cytotoxicity is reported as 53.1% (active). In the case of CCCCCn1c(CN2CCN(c3cccc(Cl)c3)CC2)nc2c1c(=O)[nH]c(=O)n2C, the cytotoxicity is reported as 43.9% (inactive). For OCCN1CCN(c2ncnc3c2sc2nc(N4CCOCC4)c4c(c23)CCC4)CC1, the cytotoxicity was 35.6% (inactive).
